According to the supplement of paper PMC6555819:

Assays:
Test in all cases: PBM binding z-score (relative to random genomic background probes); higher = stronger binding; sequences stand for … in GC…GCGATTGACAGCGTAGAATGAAGG
[1] = system: FXR:RXRa (NR concentration 270 nM, RXRa partner concentration 90 nM)
In short: (§1)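 Ligand-free nuclear receptor dimers were applied to custom Agilent 4×180K protein-binding microarrays whose double-stranded probes carried direct-repeat seeds, single-nucleotide variants, half-site ablations and random human genomic background sequences in 34-nt variable regions. Incubation lasted 1 h. Binding z-scores were computed against the random background probes from regression-normalized fluorescence.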

[2] = system: LXRa:RXRa (NR concentration 270 nM, RXRa partner concentration 90 nM)
In short: as §1

[3] = system: LXRa homodimer (NR concentration 270 nM)
In short: as §1

[4] = system: LXRb:RXRa (NR concentration 270 nM, RXRa partner concentration 90 nM)
In short: as §1

[5] = system: LXRb homodimer (NR concentration 270 nM)
In short: as §1

[6] = system: PPARa:RXRa (NR concentration 270 nM, RXRa partner concentration 90 nM)
In short: as §1

[7] = system: PPARg:RXRa (NR concentration 180 nM, RXRa partner concentration 90 nM)
In short: as §1

[8] = system: PPARg:RXRa 270nM:90nM, anti-RXR (NR concentration 270 nM, RXRa partner concentration 90 nM)
In short: as §1

[9] = system: PPARg:RXRa 30nM:10nM, anti-RXR (NR concentration 30 nM, RXRa partner concentration 10 nM)
In short: as §1

[10] = system: PPARg:RXRa 90nM:30nM, anti-RXR (NR concentration 90 nM, RXRa partner concentration 30 nM)
In short: as §1

Row | Sequence | PBM binding z-score [1] | PBM binding z-score [2] | PBM binding z-score [3] | PBM binding z-score [4] | PBM binding z-score [5] | PBM binding z-score [6] | PBM binding z-score [7] | PBM binding z-score [8] | PBM binding z-score [9] | PBM binding z-score [10]
1 | CGAACGAGGGCGTGAGTTGATAGCAAATGCCGAT | -0.128 | -0.241 | -0.781 | -0.468 | -0.878 | 0.0145 | 0.401 | 0.0824 | -0.205 | -0.084
2 | ATCTCAAGGTAACCAAGTTCAGTGAATGCCGAAC | 0.76 | 1.12 | 0.681 | 0.656 | 0.916 | 0.956 | 0.372 | 0.412 | 0.204 | 0.378
3 | GCTCGGACGACAAGGTCAGAGCTTTGTCCGTAGA | 1.39 | 1.19 | -0.78 | 0.912 | -1.26 | 2 | 0.028 | 0.343 | -0.807 | -0.125
4 | CTACCAAGGTGAACAAGGTCGTTAATTACTATTC | 1.3 | 1.23 | 0.268 | 1.86 | -0.284 | 2.61 | 1.07 | 1.5 | 0.266 | 1.15
5 | CAAACTAGGTCAATAGGTCAAAGTCCGCTTCCCG | 5.97 | 5.58 | 3.46 | 4.5 | 1.42 | 5.97 | 9.53 | 7.87 | 6.52 | 8.3
6 | ACTATTAGTTGAGACGATGGCAACCGATAGGTTG | -0.242 | -0.267 | 0.0381 | -0.527 | 0.0838 | -0.263 | 0.598 | -0.0569 | 0.0135 | -0.0627
7 | ACTCTTAGTTGAGACGAGGGCAACCGATAGGTTG | 0.56 | -0.132 | -0.317 | 0.037 | -0.519 | 0.348 | 0.499 | -0.0707 | -0.348 | -0.0252
8 | GGTTGTAGATCAAGGTTAAGAAAGACTAAGCTAA | 0.73 | 1.3 | 0.323 | 1.19 | 0.361 | 1.5 | 0.938 | 1.63 | 0.752 | 1.31
9 | CGAACTAGGTCAAGGATAGTGAATCTCCGCACGC | 3.06 | 1.9 | 0.0332 | 1.36 | -0.0688 | 4.56 | 7.74 | 6.47 | 4.24 | 6.39
10 | TCTCGGAGGATACGAAGGTCAGAGCTTTCCAGAG | 0.399 | 0.672 | -0.0784 | 0.653 | -1.33 | 1.55 | 0.177 | 1.23 | 1.89 | 1.51
11 | TCTGCTAGGTCCACGATGGTCAGCTAATCTGCTA | -0.34 | -0.399 | -0.522 | -0.79 | -0.988 | -0.24 | -0.332 | 0.324 | 1.16 | 0.768
12 | CAGCCTATGTCAGGGCCAGTATAGGAGGAACGTT | -0.392 | -0.569 | -0.136 | -0.524 | -0.259 | -0.324 | 0.129 | -0.472 | -0.514 | -0.506
13 | TCTAATTGGTCACGGAGGTCACACACGACGGGTA | 3.62 | 4 | 2.74 | 3.75 | 1.6 | 4.35 | 4.51 | 5.01 | 4.41 | 5.06
14 | ACTCGGAGGACAAAGGTCAGCGCTACGCCAGTGA | 4.44 | 4.2 | 1.62 | 3.51 | 0.168 | 5.24 | 8.05 | 7.77 | 7.19 | 8.33
15 | ATATGTAGGCTACATCCGGGTCATTCAGGCTATG | 0.976 | 1.54 | 0.0787 | 1.85 | 0.425 | 3.62 | 3.08 | 2.77 | 1.13 | 1.85
16 | CCTAGCAGGCCTGGGTCACTCAAGCATTTCGCTT | 0.369 | 0.545 | -0.474 | 0.861 | -0.369 | 1.34 | -0.336 | 0.314 | -0.828 | -0.485
17 | ATCGAAAGGTCGTGGTGAGTATAGAGAAAGGGAA | 5.04 | 4.49 | 0.646 | 3.78 | 1.75 | 5.5 | 4.16 | 4.2 | 1.54 | 3.12
18 | TAGCCTAGGTCATCGGCCAGTATACCACGCGAAC | 4.02 | 3.35 | 0.717 | 2.54 | 0.178 | 3.56 | 2.62 | 2.75 | 0.448 | 1.67
19 | ACTTACGGGTCACCGAGGTTATAGCACGCGTATA | 7.33 | 5.59 | 1.1 | 4.77 | 0.402 | 6.19 | 7.11 | 6.57 | 3.18 | 5.44
20 | CCCAGTTGGTCAGGAGGTCACACACCGGATATGA | 3.51 | 3.58 | 1.99 | 3.58 | 0.535 | 4.21 | 3.56 | 3.79 | 1.07 | 3
21 | TAGCCTAGGTCATTGGGCGAGTATAGTACGCATC | 4.55 | 3.24 | 0.459 | 2.06 | 0.053 | 3.51 | 2.65 | 2.83 | 0.405 | 1.8
22 | CCTACTGGGCAACGAAAGGTCATTGATTCAGTGA | 3.6 | 5.33 | 5.51 | 4.2 | 0.197 | 4.2 | 2.1 | 3.54 | 0.974 | 2.72
23 | TCTATTAGTGGAAGGGCAACCGACGAGTCCGTTT | 0.67 | 0.688 | 0.218 | 0.807 | 0.57 | 0.716 | 0.0931 | 1.91 | 3.26 | 2.56
24 | AGAATGAGGTTAAGAGCAGGGAAACAGAATACAT | 2.07 | 1.9 | -0.281 | 1.52 | -0.266 | 3.4 | 1.98 | 2.15 | 0.589 | 1.22
25 | GGGACGAGGGCATTCGAGTTGATAGCATGGCGAT | 1.09 | 1.84 | -0.143 | 0.891 | 0.141 | 1.25 | 0.732 | 0.668 | -0.43 | 0.0864
